GSH fluor: compound fluoresces at 488/530 nm on GSH beads; hit rate 0.25% among 190,000; fluorescence (KMESF) at 10 µM; GSH beads flow cytometry, compound fluorescence 488/530 nm; stronger effect = higher value; in the data active = fluorescence above about 89;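 also: glutathione beads carrying GST-tagged Bcl family fusion proteins plus one bare bead set; values are compound well signal with DMSO vehicle wells as background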
Avidin fluor: compound fluoresces at 488/530 nm on avidin beads. compound fluorescence 488/530 nm, flow cytometry; stronger effect = higher value. hit rate 0.38% among 220,000. fluorescence (KMESF) at 10 µM. AID 1775; in the data active = fluorescence above about 47
RGS7-Gao reg: regulators of human RGS7-Galphao interaction | hit rate 0.35% among 220,000 | AID 1439 | Multiplexed bead flow cytometry, RGS7-Galphao binding; actives lie on both sides | binding response (% of control), % at 10 µM; in the data active = binding response below about 49% or above about 150%; inconclusive = no clear call, values can overlap the other calls; inactive = in between;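 also: fluorescent Galphao held in activated GDP-AlF4 state binding bead-coupled RGS7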
Target sequence (P09471 whole entry, looked up): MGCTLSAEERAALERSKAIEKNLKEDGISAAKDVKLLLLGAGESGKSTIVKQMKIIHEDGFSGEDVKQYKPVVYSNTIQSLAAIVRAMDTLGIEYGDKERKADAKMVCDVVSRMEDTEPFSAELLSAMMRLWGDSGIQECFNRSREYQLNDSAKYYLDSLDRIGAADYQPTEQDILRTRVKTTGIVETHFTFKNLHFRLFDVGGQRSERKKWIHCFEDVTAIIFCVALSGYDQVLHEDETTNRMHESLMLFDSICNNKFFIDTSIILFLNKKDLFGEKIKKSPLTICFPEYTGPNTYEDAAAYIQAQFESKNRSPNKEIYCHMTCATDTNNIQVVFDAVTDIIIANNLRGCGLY
RGS8-Gao: human RGS8-Galphao interaction regulation | hit rate 0.34% among 220,000 | P09471 | AID 1423 | multiplexed bead flow cytometry, RGS8-Galphao binding; actives lie on both sides | response (percent of control binding), % at 10 µM; in the data active = response below about 60% or above about 140%; inactive = in between;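 also: Galphao activated as the GDP aluminium fluoride complex binding bead-coupled RGS8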
RGS16-Gao: regulators of human RGS16-Galphao interaction. O15492+P09471. bead-based flow cytometry RGS16-Galphao binding, fluorescence; actives lie on both sides. binding response (% of control), % at 10 µM. hit rate 0.38% among 220,000. AID 1441;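 also: Galphao activated by GDP with aluminum fluoride before binding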
RGS4-Gao reg: human RGS4-Galphao interaction regulation; binding response (% of control), % at 10 µM; Multiplexed bead flow cytometry, RGS4-Galphao binding; actives lie on both sides; hit rate 0.33% among 220,000; AID 1415; P09471; in the data active = binding response below about 49% or above about 150%; inactive = in between;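 also: fluorescent Galphao activated with aluminum fluoride binding bead-coupled RGS4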
RGS-Gao: modulates binding between human RGS4 and Galphao; RGS4–Galpha-o binding response, % at 10 µM; hit rate 99% among 1,600; multiplexed bead flow cytometry, RGS–Galpha-o binding; shares compounds with RGS16-Gao;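 also: fluorescently labeled Galpha-o bound to GDP with aluminium fluoride binding biotinylated RGS beads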
Biotin-avidin: counter-screen: compounds disrupting biotin binding to avidin beads | inhibition, % at 10 µM | 1,700 tested, under 10 active | shares compounds with RGS16-Gao | streptavidin beads, fluorescein-biotin binding, flow cytometry;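 active = inhibition above 50%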;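 also: median green fluorescence of gated singlet beads compared with DMSO control wells; 0% = DMSO wells and 100% = complete loss of bead fluorescence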
RGS8-Gao confirm: RGS8-Galphao interaction regulation, single point confirmation; hit rate 3% among 1,700; binding response (% of control), % at 10 µM; bead-based flow cytometry RGS8-Galphao binding, fluorescence; actives lie on both sides; shares compounds with RGS16-Gao; in the data active = binding response below about 72% or above about 130%; inactive = in between;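 also: Galphao activated as GDP AlF4 complex before binding bead RGS8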
RGS7-Gao single: confirmation of regulators of human RGS7-Galphao interaction. shares compounds with RGS16-Gao. bead-based flow cytometry RGS7-Galphao binding; actives lie on both sides. response (percent of control binding), % at 10 µM. hit rate 7.8% among 1,700. AID 1837; in the data active = response below about 75% or above about 130%; inactive = in between;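 also: fluorescent Galphao activated with GDP and aluminum fluoride binding bead-coupled RGS7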
RGS16-Gao conf: RGS16-Galphao interaction regulation, single point confirmation | shares compounds with RGS16-Gao | bead-based flow cytometry, RGS16-Galphao binding; actives lie on both sides | response (% of control binding), % at 10 µM | hit rate 4% among 1,700 | AID 1838; in the data active = response below about 74% or above about 130%; inactive = in between;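 also: Galphao activated as the GDP aluminium fluoride complex binding bead-coupled RGS16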
RGS4-Gao confirm: confirmation of regulators of human RGS4-Galphao interaction; shares compounds with RGS16-Gao; RGS4-Galphao binding, multiplexed bead flow cytometry; actives lie on both sides; binding response (% of control), % at 10 µM; hit rate 4% among 1,700; in the data active = binding response below about 74% or above about 130%; inactive = in between
RGS19-Gao single: RGS19-Galphao interaction regulation, single point confirmation | shares compounds with RGS16-Gao | bead-based flow cytometry RGS19-Galphao binding; actives lie on both sides | response (percent of control binding), % at 10 µM | hit rate 5% among 1,700; in the data active = response below about 50% or above about 160%; inactive = in between;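 also: 100% = no compound control and 0% = blank background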
Target sequence (P09471 whole entry, looked up): as above
Target sequence (P49795 whole entry, looked up): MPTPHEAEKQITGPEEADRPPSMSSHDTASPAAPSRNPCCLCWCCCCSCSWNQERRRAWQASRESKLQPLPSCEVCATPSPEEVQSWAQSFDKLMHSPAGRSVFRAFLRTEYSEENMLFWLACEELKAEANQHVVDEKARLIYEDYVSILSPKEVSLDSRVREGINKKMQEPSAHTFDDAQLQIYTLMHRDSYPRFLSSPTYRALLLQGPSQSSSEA
Numbers without * were called inactive; ? = inconclusive; . = no result given; [ ] = dose if it differs, or a comment. Compounds with a hit are over-represented: about 1.2% of the library has one in this group of screens. Unless noted, no rule for the calls is given here.

SMILES	GSH fluor	Avidin fluor	RGS7-Gao reg	RGS8-Gao	RGS16-Gao	RGS4-Gao reg	RGS-Gao	Biotin-avidin	RGS8-Gao confirm	RGS7-Gao single	RGS16-Gao conf	RGS4-Gao confirm	RGS19-Gao single
FC(F)(F)c1nnc2ccc(N3CCCCCC3)nn12	30	6	122	173*[activator]	.	149	149*	-1	101	88	93	96	96
Cc1cccnc1NC(=O)C1CCCN(S(=O)(=O)c2ccc3c(c2)oc(=O)n3C)C1 (centres undefined)	19	7	114	142*[activator]	229	116	116*	0	101	101	99	101	98
CN(C)C(=O)C[n+]1cccc(/C=N/O)c1	9	13	110	142*[activator]	251*[activator]	114	114*	0	100	97	101	100	108
COc1ccc(C2=CC(=O)C=CC2=O)cc1	.	5	?	71	67	93	.	1	53*	80	15*	97	32*
COc1ccc(-c2cc(C(F)(F)F)c(C#N)c(SCC(=O)Nc3ccccc3C#N)n2)cc1	71	49*	153*[activator]	121	469	256*[activator]	.	0	102	89	100	92	114
CCCn1c(SCC(=O)Nc2ccccc2Oc2ccccc2)n[nH]c1=O	42	1	84	83	-28*	78	78*	1	103	102	100	100	112
CCCNC(=O)[C@H](Cc1c[nH]c2ccccc12)NC(=O)c1ccccc1Cl	13	13	98	100	100	98	.	.	.	.	.	.	.
CC1CC2=C(C(=O)O1)C(C)Nc1ccccc1N2 (centres undefined)	15	8	87	85	22*	86	86*	-1	102	99	102	101	83
NC(=O)NC(=O)COC(=O)c1ccccc1OCc1ccc(F)cc1	.	1	?	55*	40	40*	.	-8	114	117	112	114	113
CCc1ccccc1NCC(=O)Nc1ccc(Cl)c(C(F)(F)F)c1	6	7	92	76	20*	94	94*	-3	114	101	114	103	96
CC(C)CCN(C(=S)NC(=O)C1CCCCC1)c1c(N)n(Cc2ccccc2)c(=O)[nH]c1=O	29	26	100	104	110	103	.	.	.	.	.	.	.
Cc1nc2ncnn2c(N2CCN(C(c3ccccc3)c3ccccc3)CC2)c1C	17	24	100	104	100	102	.	.	.	.	.	.	.
CC/C(=N/O)c1cnnc(SC)n1	6	7	97	84	16*	95	95*	0	103	94	106	96	91
CCSC1=N/C(=C\c2ccc3c(c2)OCO3)C(=O)S1	12	21	93	95	95	96	.	.	.	.	.	.	.
COCCCNc1ccnc2c(Cl)cccc12	39	.	101	99	.	98	.	0	100	97	99	100	113
O=C(NN1CCOCC1)c1cn(-c2ccccc2)nc1-c1cccs1	.	.	?	104	108	107	.	.	.	.	.	.	.
CC1(OC(=O)CCc2ccccc2)C(=O)C=C2C=C(c3ccc(C#N)cc3)N(CCc3c[nH]c4ccccc34)C=C2C1=O (centres undefined)	.	7	?	102	95	102	.	.	.	.	.	.	.
O=C(Nc1ncn[nH]1)c1ccc(S(=O)(=O)N2CCOCC2)cc1	19	8	?	103	99	101	.	.	.	.	.	.	.
CCCCOc1ccc(S(=O)(=O)Nc2cc(OC)ccc2OC)cc1	48	.	.	.	.	.	.	-1	99	102	96	98	107
COc1cc(C(F)(F)F)nc(-c2ccccn2)n1	18	11	?	102	104	101	.	.	.	.	.	.	.
CCN1C(=O)C2(C(C(=O)c3cc4ccccc4o3)=C(O)C(=O)N2CCCN2CCOCC2)c2ccccc21 (centres undefined)	.	5	?	101	100	99	.	.	.	.	.	.	.
COCc1cc(=O)[nH]c(/N=C(\N)Nc2cccc(Cl)c2)n1	11	21	101	104	109	101	.	.	.	.	.	.	.
Cc1cc(C)n(CC(=O)n2c3c(c4ccccc42)CCCC3)n1	44	.	.	.	.	.	.	2	102	102	103	103	83
Cc1ccc(C(=O)NNC2=NCCC2)cc1	38	6	102	97	97	98	.	.	.	.	.	.	.
CCOc1ccc(NC(=O)COC(=O)CCS(=O)(=O)c2ccc(C)cc2)cc1	17	11	100	102	113	100	.	.	.	.	.	.	.
NC(=O)CCC(NS(=O)(=O)c1ccc(Cl)cc1)C(=O)NCc1ccc(Cl)cc1 (centres undefined)	6	6	85	70	6.5*	90	90*	0	111	112	114	109	133
CCN=c1scc(C)n1/N=C/c1ccc(O)c(O)c1O	26	4	65	59*	55	80	80*	1	67*	64*	64*	78	47*
CC1S/C(=N/N=C/c2ccco2)N(Cc2ccccc2)C1=O (centres undefined)	.	3	?	105	109	107	.	.	.	.	.	.	.
CC(C)CC(NC(N)=O)C(=O)OCC(=O)Nc1ccc(OC(F)F)cc1 (centres undefined)	17	10	93	96	99	90	.	.	.	.	.	.	.

Screens (PubChem)
